Results published in PubChem BioAssay (NCI).
The panel holds about 83,000 compounds, 20% with a hit somewhere; the sample as a whole holds those more often.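 Single-concentration screen, 48 h exposure, 96-well plates. Endpoint: percent growth. Below 10 = active.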 A number with no mark means an inactive call. Calls of active or inactive are those of the source.

Key:
Assay in all cases: NCI-60 one-dose screen, 48 h (100 = growth as untreated, 0 = no growth, -100 = all killed)
Conditions in all cases: 10 µM unless noted
NCI-H23 lung = system: NCI-H23 lung
NCI-H226 lung = system: NCI-H226 lung
NCI-H322M lung = system: NCI-H322M lung
HOP-62 NSCLC = system: HOP-62 NSCLC
NCI-H460 lung = system: NCI-H460 lung
HOP-92 NSCLC = system: HOP-92 NSCLC
NCI-H522 lung = system: NCI-H522 lung
A549/ATCC NSCLC = system: A549/ATCC NSCLC
786-0 renal = system: 786-0 renal
COLO 205 colon = system: COLO 205 colon
DU-145 prostate = system: DU-145 prostate
K-562 leukemia = system: K-562 leukemia
MALME-3M melanoma = system: MALME-3M melanoma
MDA-MB-231 breast = system: MDA-MB-231 breast
RXF 393 renal = system: RXF 393 renal
SF-268 CNS = system: SF-268 CNS
SF-295 CNS = system: SF-295 CNS
SF-539 CNS = system: SF-539 CNS
UACC-257 melanoma = system: UACC-257 melanoma
M14 melanoma = system: M14 melanoma

Compound	growth (NCI-H23 lung)	growth (NCI-H226 lung)	growth (NCI-H322M lung)	growth (HOP-62 NSCLC)	growth (NCI-H460 lung)	growth (HOP-92 NSCLC)	growth (NCI-H522 lung)	growth (A549/ATCC NSCLC)	growth (786-0 renal)	growth (COLO 205 colon)	growth (DU-145 prostate)	growth (K-562 leukemia)	growth (MALME-3M melanoma)	growth (MDA-MB-231 breast)	growth (RXF 393 renal)	growth (SF-268 CNS)	growth (SF-295 CNS)	growth (SF-539 CNS)	growth (UACC-257 melanoma)	growth (M14 melanoma)
CCNc1ncnc2n[nH]nc12	96.9%	90.8%	101%	95.7%	103%	83.1%	93.2%	91.1%	96.1%	105%	104%	97%	102%	111%	112%	99.5%	95%	101%	92.9%	99.7%
C=CC(=O)Nc1cccc(Nc2nc(Nc3ccc(OCCOC(F)F)cc3)ncc2F)c1	75.2%	22.5%	10.3%	29.1%	37.4%	-0.338% (active)	-7.77% (active)	30.9%	20%	63.5%	34.7%	19.9%	46.3%	66.3%	9.55% (active)	40.5%	52.5%	31.4%	52.7%	29%
O=C(O)c1cccc(S(=O)(=O)c2ccccc2)c1	96.8%	96.8%	98.6%	103%	100%	82.8%	93.5%	102%	108%	104%	107%	107%	87.7%	123%	101%	103%	95%	98.5%	105%	95.9%
C=C1C(=O)O[C@H]2[C@H]1CC/C(COC(=O)n1ccnc1C)=C\CC[C@@]1(C)O[C@@H]21	98.7%	91.2%	98.3%	99.4%	105%	106%	66.3%	89.3%	95.7%	89.8%	93.2%	95.4%	92.6%	106%	96.2%	101%	104%	101%	75.1%	91%
COc1cc(C(=O)NNC(=O)c2ccccc2C(=O)O)cc(OC)c1OC	15.9%	74.6%	80.7%	51.6%	11.9%	55.3%	32.2%	52.7%	38.8%	37.5%	56.8%	43.1%	62%	45.2%	-3.15% (active)	53.8%	46.8%	30.1%	69.9%	51.4%
CO[C@H]1/C=C/C=C/C=C/C[C@H](OC(=O)[C@@H](C)NC(=O)C2CCCCC2)[C@H](C)[C@@H](O)/C(C)=C\CCC2=CC(=O)C=C(NC(=O)C1)C2=O	-14.1% (active)	-15% (active)	-2.45% (active)	-35.6% (active)	1.23% (active)	-10.7% (active)	-29.9% (active)	-5.23% (active)	-5.57% (active)	-26.6% (active)	-13.8% (active)	3.3% (active)	-7.99% (active)	5.38% (active)	-40.2% (active)	-7.66% (active)	-33.5% (active)	-49.3% (active)	-18.9% (active)	-40.3% (active)
CC1(C)CC(=O)C2=C(C1)OC1=C(C(=O)CC(C)(C)C1)C2c1ccc(OCc2cn(-c3ccc(F)cc3F)nn2)cc1	102%	88.9%	105%	116%	100%	107%	77%	84.3%	120%	101%	92.2%	73.8%	89.6%	91.8%	107%	84.9%	95.5%	99.8%	83.3%	87.3%
Nc1ncc(-c2ccc3ncnc(Nc4cncc(Cl)c4)c3c2)cn1	65.1%	55.2%	29.8%	65.6%	67.8%	-0.664% (active)	55.5%	65.4%	65.8%	75.6%	49.7%	82.9%	38.7%	66.5%	60.3%	68.2%	77.2%	78.1%	82.9%	77.9%
COc1cc(NC(C)CCCN2C(=O)c3ccccc3C2=O)c2ncccc2c1OC (stereo not given)	91.6%	98.2%	79.5%	80.7%	103%	45.4%	70.8%	100%	91.1%	101%	104%	71.3%	74.1%	90.2%	95%	108%	81.1%	98.6%	99.4%	78.7%
CC(C)(c1ccc(OCC(O)CNCc2ccco2)cc1)c1ccc(OCC(O)CNCc2ccco2)cc1 (stereo not given)	93.4%	94.6%	99.4%	82.2%	98%	57.4%	86%	81.2%	70.8%	85.5%	92%	60.8%	98%	62.4%	76.4%	77.7%	95.2%	89.7%	92.8%	92.1%
C[C@]12CC[C@@H]3c4ccc(O)c(N)c4CC[C@H]3[C@@H]1CC[C@@H]2O	101%	112%	114%	143%	102%	140%	82.6%	99.9%	118%	123%	110%	79.8%	129%	115%	116%	98.9%	108%	106%	82.5%	100%
CCCCCCCCCCCCCCCCCCNCc1ccc(Cl)cc1	-65.4% (active)	4.03% (active)	9.39% (active)	-77.7% (active)	-71.6% (active)	-78% (active)	-82.5% (active)	-80.7% (active)	-75.1% (active)	-83.9% (active)	-91.3% (active)	-65.7% (active)	-57.6% (active)	-72.9% (active)	-74.4% (active)	-63.5% (active)	-46.8% (active)	-88.1% (active)	38.9%	-72.2% (active)
O=C(NCCNc1nccc(-c2c(-c3cccc(O)c3)nc3sccn23)n1)c1cccc(C(F)(F)F)c1	81%	88.5%	103%	114%	85.7%	83.8%	48.5%	71.3%	89.3%	71.1%	91.4%	56.2%	0.753% (active)	76.2%	79.9%	86.7%	69.6%	100%	14.4%	17.5%
Cc1cc2c(cc1C)N(C(=O)CCl)CCN2C(=O)CCl	-57.1% (active)	-19.3% (active)	10.2%	-46.7% (active)	-54.7% (active)	-72.5% (active)	-82.5% (active)	-29.4% (active)	-24.8% (active)	-41.7% (active)	-97.8% (active)	5.44% (active)	-57.3% (active)	-45.9% (active)	-47.1% (active)	-33.4% (active)	11.8%	-85.6% (active)	-67.2% (active)	-12.1% (active)
O=c1nc(N2CCOCC2)oc2c(-c3cccc4ccccc34)cccc12	89.3%	66.6%	90.8%	80.8%	110%	60.1%	82%	85.6%	74.4%	103%	97.7%	90.1%	75.2%	93.5%	61.1%	80.6%	89.2%	85%	96.5%	93.2%
